# Inconclusive results are not listed. The source made the active and inactive calls. How the source made its calls, unless noted: active means hit-call score of the fitted dose curve at least 0.9, where 1 is the maximum; inconclusive means response in the unintended direction; inactive means score below 0.9.
# What was measured:
# [1] = Tanguay_ZF_120hpf_TR_legacy: (Legacy) Oregon State University Tanguay Lab 120 Hour Post-fertilization zebrafish Assay for Touch Response (AID 2283667)
# Summary of the method: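 Binary touch-response endpoint in larvae at 120 hpf after static waterborne exposure from embryo stage (28°C, 0.64% DMSO vehicle, 5 uM trimethyltin chloride as positive control); embryos dead at 24 or 120 hpf excluded; fitted as gain versus DMSO.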
# [2] = Tanguay_ZF_120hpf_NC_legacy: (Legacy) Oregon State University Tanguay Lab 120 Hour Post-fertilization zebrafish Assay for Notochord and Tail Malformation (AID 2283656)
# Summary of the method: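 Binary notochord-distortion calls, made by brightfield inspection, form the read-out; activity is fitted in the positive direction against DMSO. Exposure ran statically from 6 to 120 hpf at 28C with 0.64% DMSO.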
# [3] = CCTE_Padilla_ZF_144hpf_TERATOSCORE: (Legacy) CCTE's 144 Hour Post-fertilization zebrafish Assay Teratoscore, Padilla Lab (AID 2283679; active means hit-call score of the fitted dose curve at least 0.9, where 1 is the maximum; inactive means score below 0.9;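 on AC50: zebrafish embryos with chorions exposed by immersion from 6-8 hpf to 5 dpf with daily renewal; teratogenicity score from eye scoring of death hatching and malformations at 144 hpf; higher score means more developmental defects relative to DMSO baseline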)
# Summary of the method: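 Larvae scored by eye at 144 hpf for death, hatching and malformations after a day in clean Hanks'. Before that, daily-renewed exposure at 80 uM (0.4% DMSO, 26C) from roughly 6-8 hpf through 5 dpf, 4 embryos per chemical.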
# [4] = STM_H9_CystineISnorm_perc: Stemina devTOX quickPredict H9 human embryonic stem cell (hESC)-based Assay for Cystine (CYSS) Metabolite Biomarker, Normalized (AID 2283713; active means hit-call score of the fitted dose curve at least 0.9, where 1 is the maximum; inactive means score below 0.9)
# Summary of the method: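 Normalized cystine level in conditioned medium from the final 24h of a 72h treatment of pluripotent H9 cells (daily media and compound renewal). Quantified by UPLC-HRMS with C13-labeled internal standard; scaled to median of 0.1% DMSO vehicle wells.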
# [5] = STM_H9_OrnCyssISnorm_ratio: Stemina devTOX quickPredict H9 human embryonic stem cell (hESC)-based Assay for Ornithine (ORN):Cystine (CYSS) Ratio (AID 2283714)
# Summary of the method: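 Ratio of internal-standard-normalized ornithine to cystine, measured by UPLC-HRMS in spent media from the last 24 h. H9 cells kept pluripotent, dosed 72 h with daily media and compound renewal; DMSO 0.1% serves as baseline.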
# [6] = test system: Thyroperoxidase (TPO), gene 54314; assay: CCTE_Simmons_AUR_rTPO: CCTE's Amplex UltraRed Assay for Thyroperoxidase (TPO) Inhibition, Simmons Lab (AID 2283662);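 further: potency for loss of signal meaning inhibition of peroxidase activity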
# Summary of the method: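 Cell-free peroxidase activity assay using rat thyroid gland microsomes with excess H2O2 (300 uM) and 25 uM Amplex UltraRed. Compounds tested from 5 nM to 87.5 uM; fluorescence measured after 30 min at 37C, analysed relative to DMSO baseline.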
# [7] = CCTE_Simmons_CellTiterGLO_HEK293T: Viability Assessment in CCTE's Assays for Thyroperoxidase (TPO) Inhibition, Simmons Lab (AID 2283665);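 on AC50: cells exposed to compound for 24 h before readout; actives reduce ATP signal below DMSO vehicle meaning cytotoxicity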
# Summary of the method: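 ATP depletion measured in HEK293T cells after 24 h dosing (8 concentrations, 5 nM–87.5 uM final; DMSO 0.5%) using CellTiter-Glo luminescence; curves fit for loss of signal against DMSO baseline.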
compound,measurement,setting,value
CC(=O)OCCOCCOCCOC(C)=O,outcome,[1],inactive
COCCOCCOC,outcome,[2],inactive
same,outcome,[1],inactive
same,outcome,[3],inactive
same,outcome,[4],inactive
same,outcome,[5],inactive
CC1(C)NC(=O)NC1=O,outcome,[2],inactive
same,outcome,[3],inactive
Cc1cccc(Nc2cc(Cl)nc(SCC(=O)O)n2)c1C,outcome,[2],inactive
same,outcome,[1],inactive
same,AC50,[4],53.6 µM (active)
CC(CO)OC(C)CO (centres undefined) (tested in a mixture with another compound),outcome,[2],inactive
same,outcome,[1],inactive
same,outcome,[4],inactive
CCCCCCCCCCCCCCCCCC(=O)O,outcome,[1],inactive
CC1(C)CC(N=C=O)CC(C)(CN=C=O)C1 (centres undefined),outcome,[2],inactive
same,outcome,[1],inactive
same,outcome,[3],inactive
OC[C@@H](O)[C@@H](O)[C@H](O)[C@H](O)CO,outcome,[2],inactive
same,outcome,[1],inactive
same,outcome,[4],inactive
same,outcome,[5],inactive
Cc1nc(-c2ccc3c(c2)CCN(CCC2CCC(NC(=O)/C=C/c4ccc(F)cc4)CC2)CC3)no1 (centres undefined),outcome,[2],inactive
same,outcome,[1],inactive
same,outcome,[4],inactive
COc1ccc(C)cc1N,AC50,[6],1.23 µM (active)
same,outcome,[7],inactive
same,outcome,[1],inactive
Oc1ccc2c(c1)OC[C@@H](N1CCC(O)(c3ccc(F)cc3)CC1)[C@H]2O,outcome,[2],inactive
same,outcome,[1],inactive
same,AC50,[3],1.46 µM (active)
C=CCOC(=O)c1ccccc1C(=O)OCC=C,outcome,[2],inactive
same,outcome,[1],inactive
same,AC50,[3],16.6 µM (active)
same,AC50,[4],53.5 µM (active)
same,AC50,[5],41.3 µM (active)
COC(=O)c1ccc(O)cc1,outcome,[2],inactive
same,outcome,[1],inactive
same,outcome,[3],inactive
same,outcome,[4],inactive
same,outcome,[5],inactive
CCCCc1ccc2c(n1)[C@@H](c1ccc(OC)cc1C[C@H](C)C(=O)O)[C@H](C(=O)O)[C@H]2c1ccc2c(c1)OCO2,outcome,[2],inactive
same,outcome,[4],inactive
COc1ccc(S(=O)(=O)N2C(=O)[C@@](c3ccccc3OC)(N3C[C@H](O)C[C@H]3C(=O)N(C)C)c3cc(Cl)ccc32)c(OC)c1,outcome,[2],inactive
same,outcome,[1],inactive
same,outcome,[4],inactive
same,outcome,[5],inactive
Clc1cc(Cl)c(Cl)cc1Cl,outcome,[1],inactive
C=CCc1ccc(O)c(OC)c1,AC50,[6],6.16 µM (active)
same,outcome,[7],inactive
same,outcome,[1],inactive
CC(C)c1ccc(C(=O)N=C(N)N)cc1S(C)(=O)=O,outcome,[1],inactive
CC(C)(C)c1cc(O)c(C(C)(C)C)cc1O,AC50,[6],3.58 µM (active)
same,AC50,[7],27.5 µM (active)
same,AC50,[1],34.6 µM (active)
same,AC50,[3],1.19 µM (active)
CCc1c(C(=O)NN2CCCCC2)nn(-c2ccc(Cl)cc2Cl)c1-c1ccc(Br)cc1,outcome,[2],inactive
same,AC50,[3],0.533 µM (active)
NC(=O)Cn1c(=O)cc(CCN2CCN(c3nccc4sccc34)CC2)c2ccc(F)cc21,outcome,[2],inactive
same,outcome,[1],inactive
same,outcome,[4],inactive
same,outcome,[5],inactive
CNCc1cc(F)ccc1Oc1ccc(Cl)c(Cl)c1,outcome,[2],inactive
same,AC50,[3],15.7 µM (active)
O=c1[nH]cc(F)c(=O)[nH]1,outcome,[2],inactive
same,outcome,[1],inactive
same,AC50,[4],2.71 µM (active)
same,AC50,[5],3 µM (active)
O=C(O)Cc1ccccc1Nc1c(Cl)cccc1Cl,outcome,[2],inactive
same,outcome,[1],inactive
same,AC50,[3],4.79 µM (active)
same,outcome,[4],inactive
same,outcome,[5],inactive
CC(=O)C(C)=CC1C(C)=CCCC1(C)C (centres undefined),outcome,[2],inactive
same,outcome,[3],inactive
FC(F)(F)C(F)(F)C(F)(F)C(F)(F)C(F)(F)C(F)(F)CCI,outcome,[1],inactive
same,AC50,[3],31.3 µM (active)
COc1ccc2c(c1)c(CC(=O)O)c(C)n2C(=O)c1ccc(Cl)cc1,outcome,[2],inactive
same,AC50,[3],61.7 µM (active)
same,outcome,[4],inactive
same,AC50,[5],84.8 µM (active)
CCNc1cccc(C)c1,AC50,[6],12.1 µM (active)
same,outcome,[7],inactive
same,outcome,[1],inactive
CN1CCN(Cc2cc(-c3ccc4[nH]c(=O)oc4c3)co2)[C@@H](c2ccc(F)cc2)C1,outcome,[2],inactive
same,outcome,[1],inactive
same,AC50,[3],18.6 µM (active)
same,AC50,[4],5 µM (active)
same,AC50,[5],5 µM (active)
